Bioassay records from PubChem.
Sampled rows, rich in hits. Any-hit rate of the full collection: about 19%.
TDP1 cell CPT – DT40-hTDP1 cell growth loss with CPT. chicken DT40 Tdp1-/-;hTDP1 cells + 20 nM CPT, ATP luminescence, 48 h. Potency, µM (titrated, usually from 46.2 µM), for the others: top-dose activity change, negative = growth inhibition, usual class: inhibitors. actives 12% (n = 420,000); also: potency is read from the fitted curve at half-maximal effect; nearly all actives have a fitted effect of over 55% in size
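Chicken DT40 Tdp1-/- cells complemented with human TDP1, 400 cells/well, exposed to compounds plus 20 nM camptothecin for at least 48 h at 37 C; viability read as ATP content by CellTiter-Glo luminescence.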
HT1080NT lethal – kills 2HG-producing HT-1080-NT fibrosarcoma cells; HT-1080-NT fibrosarcoma viability, CellTiter-Glo ATP luminescence, 48 h; Potency, µM (top dose mostly 46.1 µM), for inactives: top-dose activity, negative = less viability, actives largely listed as cytotoxic; actives 1.6% (n = 360,000);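 also: NT is the 2HG producing partner of a matched IDH1 knockdown line; potency is read from the fitted curve at half-maximal effect; 0% = DMSO-treated cells and -100% = media-only wells without cells; nearly all actives have a fitted effect of over 55% in size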
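A 48-hour cytotoxicity screen used HT-1080-NT cells plated 2 hours before compound delivery. ATP-based CellTiter-Glo luminescence measured viability, normalized to DMSO and no-cell controls.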
HT1080 IDH1KD tx – kills HT-1080 cells with IDH1 knockdown; HT-1080 IDH1 knockdown viability, ATP luminescence, 48 h; Potency, µM (titrated, usually from 46.1 µM), without a hit: at the highest dose activity, negative = toxicity, usual class: cytotoxic; actives 2% (n = 360,000); AID 686971;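 also: potency is read from the fitted curve at half-maximal effect; 0% = DMSO wells and -100% = cell-free medium wells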
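HT-1080-IDH1KD cells (IDH1 knocked down), 750/well in RPMI with 5% FBS, treated with compound 48 h at 37 degrees C. Viability by CellTiter-Glo luminescence, normalised to DMSO and no-cell wells; concentration-response curves classed.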
IL-1B inflam inh – inflammasome signaling inhibition, IL-1 beta readout | THP-1 LPS/ATP IL-1B secretion, AlphaLISA, 16 h; hits give low values | activity change, % at 57.5 µM | AID 743279 | actives 4.7% (n = 360,000); in the data active = activity change below about -50%; inconclusive = mostly about -30% to -49%
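THP-1 cells pretreated 1 hr with compounds (up to 57.5 uM final), then stimulated with LPS (250 ng/mL final) plus ATP (1.25 mM final); secreted IL-1B measured by AlphaLISA after 16 hr, decreased signal indicating inhibition.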
uPA generation – cell surface uPA generation inhibition; cell surface uPA generation assay, qHTS; actives 0.31% (n = 330,000); AID 540303; Potency, µM (top dose mostly 38.3 µM), without a hit: at the top dose activity change, negative = inhibition, hits mostly inhibitors; active = well fitted inhibition curve with a large enough effect; inconclusive = small, poorly fitted or top-dose-only effect; inactive = no such curve, though single readings can be large or run the other way; tested in mouse RAW 264.7 cells; also: potency is read from the fitted curve at half-maximal effect; nearly all actives have a fitted effect of over 55% in size
DT40 TDP1 no CPT – qHTS for Inhibitors of human tyrosyl-DNA phosphodiesterase 1 (TDP1): qHTS in cells in absence of CPT; DT40 Tdp1-/- hTDP1 cells, no CPT, ATP luminescence, 48 h; Potency, µM (highest dose often 46.2 µM), for inactives: at the top dose activity change, negative = growth inhibition, usual class: inhibitors; actives 15% (n = 420,000); AID 686978, 2013; also: potency is read from the fitted curve at half-maximal effect; nearly all actives have a fitted effect of over 55% in size
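Chicken DT40 Tdp1-/- cells complemented with human TDP1, screened without camptothecin (DMSO vehicle only), 400 cells/well. Compounds pin-transferred, cells incubated at 37 °C for at least 48 hr. Growth read as ATP-dependent luminescence (CellTiter-Glo, 30 min at RT).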
* marks the source's active call; other numbers are inactive results; ? = inconclusive; . = no result given. Unless noted, calls follow the shape of the dose curve; as a rule, active = well fitted curve in the direction sought with a large enough effect; inconclusive = small, poorly fitted or top-dose-only effect, or another doubt; inactive = no such curve, though single readings can be large; an effect the other way counts as inactive or inconclusive. Unless noted, % is scaled to controls: 0 for no effect and ±100 for the full control effect.

SMILES	TDP1 cell CPT	HT1080NT lethal	HT1080 IDH1KD tx	IL-1B inflam inh	uPA generation	DT40 TDP1 no CPT
O=C(c1cc(C2CC2)on1)N1CCCC(N2CCN(c3ccc(F)cc3)CC2)C1 (configuration not stated)	-18%	-1%	-11%	1	1%	-22%
Fc1ccc(NC(=S)N2CCc3ccccc32)cc1	6%	2%	3%	15	2%	-12%
O=C(CN(c1ccc(Cl)c(C(F)(F)F)c1)S(=O)(=O)c1ccccc1)Nc1cccnc1	?	.	.	.	.	7.3µM*
COc1ccc(CCN(C)CC(=O)Nc2ccc(F)c(Cl)c2)cc1OC	-2%	-23%	-3%	-58*	-5%	?
Cc1ccccc1-c1cc(Nc2ccccc2)ncn1	-24%	.	.	.	.	-18%
O=C(O)c1ccc(-c2nnn(Cc3cccc(C(F)(F)F)c3)n2)cc1	-6%	-12%	-2%	34	10%	-20%
COc1ccccc1/C=N/NC(=O)c1cc2c(OC)c(OC)ccc2[nH]1	4.1µM*	7.3µM*	4.1µM*	32	?	3.3µM*
CCN(CC)C(=O)CSc1ncnc2sccc12	-1%	18%	12%	14	4%	2%
CCO/C(=C/c1sc2ccc(OC)cc2[n+]1CCCS(=O)(=O)[O-])CC	4%	1%	0%	0	4%	3%
O=C1C2CC(O)CN2C(=S)N1Cc1ccccc1 (configuration not stated)	20%	6%	1%	0	6%	1%
CC1(C)OC(=O)C2=C(C[C@@H](CCc3ccccc3)O[C@@H]2c2ccc(Cl)cc2)O1	?	?	?	-22	.	?
N#C/C(=C\c1ccc(-c2ccccc2[N+](=O)[O-])o1)C(=O)Nc1nc(-c2cccs2)cs1	?	-8%	?	-4	5%	29µM*
O=C(O)C1CCN(c2nc(-c3ccccc3)nc3c2oc2ccccc23)CC1	-26%	-24%	-19%	7	-8%	?
CCc1ccc(NC(=O)CSc2nc3n[nH]c(C)c3c(=N)n2-c2ccc(C)cc2)cc1	6.5µM*	.	.	.	.	3.7µM*
Cc1nn(CC(=O)NC2(C#N)CCCCC2)c(C)c1[N+](=O)[O-]	-15%	-5%	1%	-4	-2%	10%
COc1ccc(-c2csc(N3CCN(c4cc5c(cc4Cl)nc(-c4ccncc4)n5CCOCCO)CC3)n2)cc1	12µM*	-2%	-1%	-2	0%	?
COc1ccc(-c2nc3ccccn3c2NCc2ccc3c(c2)OCO3)cc1	-27%	-28%	-16%	-28	0%	?
CC(=O)N1CCc2c(sc(NC(=O)C3CCCN3S(=O)(=O)c3cccs3)c2C(N)=O)C1 (configuration not stated)	21µM*	-12%	-7%	69	-1%	16µM*
Cc1ccc(C(=O)NCCN2CCC(n3c(=O)[nH]c4ccccc43)CC2)cc1C	?	-21%	-20%	.	.	?
COc1cc(/C=N/NC(=O)C2c3ccccc3Oc3ccccc32)ccc1O	?	0%	-11%	-12	-4%	?
O=C1/C(=C/Nc2ccc3c(c2)OCO3)CCc2ccccc21	26µM*	?	?	-2	-5%	?
CC1=C(C(=O)N(C(C)C)C(C)C)CC(CC(=O)NC2CCCC2)C(=O)N1Cc1ccc(C(C)(C)C)cc1 (configuration not stated)	21µM*	?	?	-68*	.	23µM*
COc1cc(NC(=O)Cn2c(=O)n(Cc3ccccc3Cl)c(=O)c3cc(OC)c(OC)cc32)cc(OC)c1	-25%	.	.	.	.	-29%
COc1cccc(NC(=O)c2cn(C3CCCCC3)c(=O)c3c2c2ccccc2n3C)c1	-24%	.	.	.	.	?
COC(=O)c1ccc(C2C(C(=O)c3cc4ccccc4o3)=C(O)C(=O)N2c2cc(C)on2)cc1 (configuration not stated)	-11%	7%	16%	16	1%	-18%
SMILES	TDP1 cell CPT	HT1080NT lethal	HT1080 IDH1KD tx	IL-1B inflam inh	uPA generation	DT40 TDP1 no CPT
CCc1ccc2occ(CC(=O)Nc3c(C(=O)c4ccc(F)cc4)oc4ccccc34)c2c1	-24%	.	.	.	.	?
COc1cccc(OC)c1C(=O)N1CCN(Cc2ccc3c(c2)OCO3)CC1	?	2%	1%	3	2%	?
FC(F)(F)COc1cc(-c2nnc(SCc3ccccc3)n2Cc2ccco2)cc(OCC(F)(F)F)n1	?	-7%	-3%	-3	-9%	29µM*
CC(=NNC(N)=S)c1ccc2cc3c(cc2c1)OCO3	23µM*	-10%	-24%	?	.	10µM*
CN1CCN(c2ccc(C(F)(F)F)cc2NC(=O)Nc2ccccc2)CC1	?	?	-27%	-84*	-13%	?
Cc1ccc2cc(CN(CC3CCCO3)C(=S)NCc3ccco3)c(=O)[nH]c2c1C (configuration not stated)	?	-21%	?	?	-22%	13µM*
CC(=O)/C=C1\OCc2cc(OCc3ccccc3)ccc21	?	-14%	-3%	-24	.	?
O=C(Cc1ccccc1)NCc1ccc(-n2cccc2)cc1	3.3µM*	5.2µM*	5.8µM*	26	1.8µM*	3.7µM*
O=C(CNC(=O)c1ccccc1)OCC(=O)c1ccc2ccccc2c1	-12%	.	.	.	.	-4%
CC(C)C(c1nnnn1C1CCCC1)N(C)C1CCCCC1 (configuration not stated)	?	0%	-2%	-9	9%	?
CC(C)(C)C1CCC(CN2CCC(CN3C(=O)C(=O)NC[C@@H]3Cc3ccccc3)CC2)CC1 (some centres not stated)	?	0%	5%	-56*	17%	?
Cc1ccc(N2C(=O)[C@@H]3CSC(c4ccc(Cl)cc4)N3C2=O)cc1 (some centres not stated)	2%	.	.	.	.	-20%
COCCNC(=O)C1(C)CCCN(Cc2ccc(-n3ccnc3)cc2)C1 (configuration not stated)	2%	13%	17%	29	.	0%
